# Shown are actives, neighbours in structure and some others; about 2.4% of the full set was active somewhere.
# D2 antag – antagonizes the human D2 dopamine receptor; P14416; HEK293 TREx D2 cells, calcium flux, dopamine EC80; inhibition, % at 10 µM; 340,000 tested, 2% active; AID 485344; in the data active means inhibition above about 30%; inactive means below that, where a call was filed; further: 0% is about no effect
# Target sequence (P14416 whole entry, looked up): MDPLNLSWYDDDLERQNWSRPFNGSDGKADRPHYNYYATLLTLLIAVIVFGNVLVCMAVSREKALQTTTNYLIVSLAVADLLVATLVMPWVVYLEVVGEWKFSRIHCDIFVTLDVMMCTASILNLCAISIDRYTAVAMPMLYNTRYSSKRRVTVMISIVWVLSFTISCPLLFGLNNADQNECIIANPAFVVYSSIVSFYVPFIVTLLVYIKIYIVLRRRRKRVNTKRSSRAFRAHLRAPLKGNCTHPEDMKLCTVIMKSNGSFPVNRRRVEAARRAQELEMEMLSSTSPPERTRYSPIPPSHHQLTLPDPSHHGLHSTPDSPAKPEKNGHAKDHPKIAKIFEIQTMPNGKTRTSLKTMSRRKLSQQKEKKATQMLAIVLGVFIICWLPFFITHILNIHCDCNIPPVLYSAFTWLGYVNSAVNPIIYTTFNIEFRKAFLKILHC
#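 Tetracycline-induced HEK293 T-REx cells expressing D2 force-coupled to calcium signalling were dye-loaded, exposed to compound for 180 s, then challenged with an EC80 of dopamine; calcium flux was followed kinetically for a further 180 s.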
# D2 PAM-1 – positive allosteric modulators of human D2 dopamine receptor; AID 485347; potentiation, % at 10 µM; HEK293 T-REx D2, calcium flux, EC20 dopamine potentiation; 340,000 tested, 0.34% active; P14416;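 active means potentiation over 3 SD above the plate norm, cut at about 30% in these data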; further: 0% is about no effect
#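 Primary screen. Calcium kinetics in induced HEK293 T-REx D2 cells: compound pre-addition 180 s, EC20 dopamine, 180 s more.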
# D2 PAM-2 – potentiates the human D2 dopamine receptor allosterically; P14416; DiscoveRx D2 beta-arrestin cells, luminescence, 90 min; 100% = 57 uM dopamine signal; potentiation, % (test concentration not listed); 360,000 tested, 0.23% active; AID 624464; in the data active means potentiation above about 50%
#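 PathHunter beta-arrestin assay in DiscoveRx D2 cells. Compounds were added with an EC20 of dopamine (50 nM final) for 90 min at 37 deg C. Luminescence was read 1 h after detection reagent, with 57 uM dopamine as the EC100 control.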
# D2 ag-1 – agonists of human D2 dopamine receptor (beta-arrestin). P14416. DiscoveRx PathHunter D2 beta-arrestin, luminescence, 90 min; 100% = 57 uM dopamine signal. activation, % (concentration not given with the values). 360,000 tested, 0.084% active. AID 624465; in the data active means activation above about 40%
#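 Agonist mode: compounds alone added to overnight-plated D2 PathHunter cells for 90 min at 37 C, with 57 uM final dopamine (EC100) defining full response. Beta-arrestin recruitment detected by chemiluminescent reagent, read after 1 h at ambient temperature.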
# D2 ag-2 – agonists of human D2 dopamine receptor; P14416; HEK293 T-REx D2 cells, calcium flux agonist mode; activation, % at 2 µM; 340,000 tested, 0.53% active; AID 485358;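 active means activation over 3 SD above normal in the single-dose calcium agonist read, cut at about 30% in these data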; further: 0% is about no effect
#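 HEK293 Trex D2 cells, tetracycline-induced, o/n 30 C 5% CO2; no-wash Ca dye, RT 30–90 min; 10-cycle baseline, 23 nl cpd added, kinetic Ca read 180 s; agonist hits = positive Ca response.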
# Starred values were filed as active, the others as inactive; ? = inconclusive; . = not tested or not shown.
SMILES,D2 antag,D2 PAM-1,D2 PAM-2,D2 ag-1,D2 ag-2
COc1ccc(CC2(CO)CCN(Cc3ccncc3)CC2)cc1,7,-6,3,-5,2
COC(=O)c1ccc(N(CC(=O)NC2CCCCC2)C(=O)CNC(=O)c2ccco2)cc1,24,0,-4,-5,0
CCCC(=O)Nc1nnc(S(=O)(=O)N(CC)c2ccc(OC)cc2)s1,1,5,-4,-2,0
Cc1sc2ncnc(NCC3(N4CCOCC4)CCCCC3)c2c1C,2,30*,-3,-2,1
C=CCn1c(-c2csc(-c3ccccc3)n2)n[nH]c1=S,-27,48*,-15,-4,0
Brc1ccccc1CN1CCN(Cc2c[nH]c3ccccc23)CC1,.,.,-15,-5,.
Cc1ccc(NC(=S)NC2CC3CCCC(C2)N3Cc2cccs2)cc1 (stereo not given),72*,-23,-38,-3,1
CN(CC(=O)Nc1cccc(S(=O)(=O)N2CCCCC2)c1)Cc1ccc(F)cc1,32*,-18,-15,0,0
Cc1ccc(C(=O)N/C(N)=N/c2nc3ccccc3o2)cc1,53*,8,1,-2,0
COc1ccccc1OCc1nc(-c2cccc(C)c2)no1,.,-7,.,.,-1
O=C(CSc1nc2ccccc2o1)Nc1nc(-c2ccccc2)cs1,30*,-21,-13,-3,-1
O=c1[nH]c2ccccc2n1CCCN1CCN(C(c2ccccc2)c2ccccc2)CC1,84*,-27,.,.,0
CC(=O)c1ccc(N2CCN(c3ccc(NC(=O)c4cccs4)cc3C(=O)O)CC2)cc1,.,6,.,.,.
Cc1ccc(NC(=O)COc2coc(CN3CCN(c4ccccc4)CC3)cc2=O)cc1,9,-6,-10,1,11
COc1ccc(NC(=O)c2cc(-c3ccccc3OC)on2)cc1,32*,-27,-10,-2,0
Cc1cccc(NC(=S)NC2CC3CCC(C2)N3Cc2ccco2)c1C (stereo not given),36*,-19,-22,-1,1
CCOc1ccc(CCNC(=O)CCc2c(C)nc3c(-c4ccccc4)c(C)nn3c2C)cc1OCC,.,1,.,.,-2
COc1ccc2c3c(ccc2c1)C(=O)/C(=C/O)CC3,.,.,52*,?,.
COc1ccc(NC(=O)c2cc(-c3cc(F)ccc3OCC3CCCO3)n[nH]2)cc1OC (stereo not given),.,.,15,13,.
C/C(=N\OC(=O)Nc1ccc(Cl)cc1)c1ccc(F)c(F)c1,41*,-26,-17,11,-1
CCc1nnc(NC(=O)CN2CCC(O)(c3ccccc3OC)CC2)s1,-5,2,1,0,0
O=C(O)c1ccc2nc3c(nc2c1)-c1ccccc1C3=O,34*,8,-17,-5,1
CCN1CCN(C(=O)c2ccc3c(=O)n(CCc4ccccc4)c(=O)[nH]c3c2)CC1,0,6,-3,0,1
Cc1cc(Nc2ccccc2)nn1C(=O)c1ccc([N+](=O)[O-])cc1,1,-5,56*,4,0
O=C(NC(=S)N1CCOCC1)C12CCC3CC(CC(C3)C1)C2,-16,31*,-5,-4,-1
SMILES,D2 antag,D2 PAM-1,D2 PAM-2,D2 ag-1,D2 ag-2
Cc1cc(C)cc(OCC(=O)N(Cc2ccco2)Cc2ccccc2Cl)c1,.,-10,.,.,.
C/C(=N\NC(=S)Nc1cc(S(=O)(=O)N2CCOCC2)ccc1Cl)c1ccc(N2CCOCC2)cc1,35*,11,-9,5,1
COc1ccc(NC(=O)COc2cccc(-n3cnnn3)c2)cc1,-2,-5,-8,-1,0
N=C1/C(=C/c2cccn2Cc2ccc(F)cc2)C(=O)N=C2SC=CN12,15,0,10,-2,-1
Cc1ccc(NC(=O)CN2C(=O)c3ccccc3S2(=O)=O)cc1C,-3,-3,-5,-3,0
O=C(CCCN1CC=C(n2c(=O)[nH]c3ccccc32)CC1)c1ccc(F)cc1,81*,-23,-33,-3,1
CCC(=O)Nc1sc2c(c1C(N)=O)CCN(Cc1ccccc1)C2,38*,-4,-13,-5,55*
N#Cc1cc(S(=O)(=O)c2ccccc2)c(N)[nH]c1=O,86*,4,-14,-5,1
COc1ccc(OC)c(-c2nn(-c3ccccc3)cc2C(=O)NCC(c2ccco2)N2CCCC2)c1 (stereo not given),36*,-20,-35,-3,0
CC(C)C(c1nnnn1Cc1ccc(F)cc1)N1CCN(C2CCCC2)CC1 (stereo not given),56*,8,-3,-4,0
CCN(CC)S(=O)(=O)c1ccc2c(c1)N(CC(=O)N1CCN(c3cccc(C)c3C)CC1)C(=O)CO2,.,21,.,.,0
COc1ccc(NC(=S)NCC(c2cccnc2)N2CCOCC2)cc1 (stereo not given),10,30*,0,0,0
O=C(Cc1ccc([N+](=O)[O-])cc1)Nc1ccc(Cl)cc1,15,-16,-9,13,2
COc1cc(COCC(O)CN2CCN(Cc3ccccc3)CC2)cc(OC)c1OC (stereo not given),6,-20,-9,-1,0
CC(C)=CCN1CCC(n2nccc2NC(=O)c2ccccc2Cl)CC1,16,-17,-24,-7,0
CC(=O)c1ccc(NC(=O)c2ccc3nc(-c4ccco4)c(-c4ccco4)nc3c2)cc1,.,.,76*,13,.
O=C(c1ccc(F)cc1)N(Cc1ccco1)C1CCS(=O)(=O)C1 (stereo not given),-17,1,-14,-1,2
Cc1ccc(N(C(=O)c2sc(C)nc2C)C(C(=O)NCc2ccco2)c2ccccc2)cc1 (stereo not given),44*,9,-20,-2,0
COc1ccccc1CNC(=O)C1(C)CCN1Cc1ccc2ccccc2c1 (stereo not given),.,.,-9,-3,.
COc1ccccc1-n1nnnc1SCc1cc2c(cc1Br)OCO2,-9,43*,-14,-2,0
Cc1cccnc1NC(=O)CCc1c[nH]c2ccccc12,31*,5,1,1,0
Cc1cc(C)c(C#N)c(SCS(=O)Cc2ccc(Cl)cc2)n1 (stereo not given),37*,-8,-16,0,0
Cn1c(=O)c2c(ncn2CC(N)=O)n(C)c1=O,7,1,-14,2,1
Cc1nn(Cc2ccccc2Cl)c2sc(C(=O)Nc3nccs3)cc12,38*,-9,8,3,-2
COc1ccc(CCNS(=O)(=O)c2cc3c4c(c2)CC(=O)N4CCC3)cc1,35*,-4,-4,-3,0
CCOC(=O)[C@H]1[C@H]2COc3ccc(Cl)cc3[C@@H]2N2C(=O)c3cc(F)c(F)cc3NC(=O)[C@@]12C,.,.,-9,-3,.

# Screening results as filed in PubChem BioAssay.
